The campaign covered roughly 5,500 compounds. About 2,000 (36%) were called active. About 18% were inconclusive and are not listed. Rule as the data show it: active = normalized growth mostly below about 0.91 (no sharp cut-off); inconclusive = no clear call, values can overlap the other calls; inactive = mostly above about 0.92. This is one part of the list.
Assay: chemical genetic growth profiling, strain panel (AID 1159580);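 also: tested at 20 µM; growth read once vehicle control cultures reached saturation at 30 °C; 1 = growth at the plate median or of vehicle wells; lower values mean less growth of the strain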
Details: S. cerevisiae deletion strains, growth OD

Measured: normalized growth

CC1(C)C(=O)C=C[C@@]2(C)C1=C(O)C(=O)[C@]1(C)C2CC[C@@]2(C)[C@H](c3ccoc3)C[C@H]3O[C@]321 (stereo partly specified)
inactive: locus YJL187C, strain SWE1, active compounds read low 0.928 | locus YKL009W, strain mrt4, active compounds read low 0.885 | locus YKL068W, active compounds read low 0.942 | locus YKR026C, strain gcn3, active compounds read low 0.965 | locus YKR091W, strain srl3, active compounds read low 0.969 | locus YLL001W, strain dnm1, active compounds read low 0.931 | locus YLL026W, active compounds read low 0.944 | locus YLL041C, strain sdh2, active compounds read low 0.991 | locus YLR102C, strain apc9, active compounds read low 0.967 | locus YLR357W, strain rsc2, active compounds read low 1.03 | locus YLR370C, strain arc18, active compounds read low 0.959 | locus YLR384C, strain iki3, active compounds read low 0.973 | locus YMR078C, strain ctf18, active compounds read low 0.936 | locus YMR129W, active compounds read low 0.969 | locus YMR231W, strain pep5, active compounds read low 0.931 | locus YNL067W, strain RPL9B, active compounds read low 0.876 | locus YNL183C, strain NPR1, active compounds read low 0.848 | locus YNL209W, strain ssb2, active compounds read low 0.943 | locus YNL248C, strain rpa49, active compounds read low 0.938 | locus YNL250W, strain rad50, active compounds read low 0.97 | locus YNL271C, strain bni1, active compounds read low 0.96 | locus YNL298W, strain CLA4, active compounds read low 0.922 | locus YNL322C, strain KRE1 (second series), active compounds read low 0.981 | locus YNR049C, strain mso1, active compounds read low 0.962 | locus YOL006C, strain TOP1, active compounds read low 0.666 | locus YOL012C, strain htz1 0.626 | locus YOR080W, strain dia2, active compounds read low 0.964 | locus YOR270C, strain vph1, active compounds read low 0.897 | locus YOR316C, strain cot1, active compounds read low 0.984 | locus YPL078C, strain atp4, active compounds read low 0.939 | locus YPL106C, strain sse1, active compounds read low 0.91 | locus YPR141C, strain kar3, active compounds read low 0.96
active: locus YJR043C, strain POL32, active compounds read low 0.781 | locus YJR066W, strain TOR1, active compounds read low 0.757 | locus YKL085W, strain MDH1 (second series), active compounds read low 0.885 | locus YKL085W, strain MDH1, active compounds read low 0.885 | locus YKL160W, strain elf1, active compounds read low 0.872 | locus YKL190W, strain CNB1, active compounds read low 0.751 | locus YKR001C, strain vps1, active compounds read low 0.777 | locus YLR027C, strain aat2, active compounds read low 0.791 | locus YLR039C, strain RIC1, active compounds read low 0.404 | locus YLR058C, strain SHM2, active compounds read low 0.782 | locus YLR113W, strain HOG1, active compounds read low 0.776 | locus YLR221C, strain rsa3, active compounds read low 0.759 | locus YLR258W, strain gsy2, active compounds read low 0.88 | locus YLR262C, strain YPT6 (second series), active compounds read low 0.624 | locus YLR262C, strain YPT6, active compounds read low 0.382 | locus YLR268W, strain sec22, active compounds read low 0.788 | locus YLR320W, strain mms22, active compounds read low 0.639 | locus YLR342W, strain FKS1 (second series), active compounds read low 0.578 | locus YLR342W, strain FKS1, active compounds read low 0.881 | locus YLR371W, strain rom2, active compounds read low 0.706 | locus YLR418C, strain cdc73, active compounds read low 0.318 | locus YML016C, strain PPZ1, active compounds read low 0.887 | locus YML032C, strain rad52, active compounds read low 0.811 | locus YML120C, strain ndi1, active compounds read low 0.884 | locus YML124C, strain tub3, active compounds read low 0.922 | locus YMR058W, strain fet3, active compounds read low 0.875 | locus YMR125W, strain sto1, active compounds read low 0.876 | locus YMR205C, strain PFK2, active compounds read low 0.674 | locus YMR223W, strain ubp8, active compounds read low 0.865 | locus YMR307W, strain GAS1, active compounds read low 0.502 | locus YNL071W, strain lat1, active compounds read low 0.44 | locus YNL233W, strain BNI4, active compounds read low 0.706 | locus YNL307C, strain MCK1, active compounds read low 0.505 | locus YNR052C, strain pop2, active compounds read low 0.863 | locus YOL147C, strain pex11, active compounds read low 0.804 | locus YOR001W, strain rrp6, active compounds read low 0.841 | locus YOR061W, strain CKA2, active compounds read low 0.847 | locus YOR069W, strain VPS5, active compounds read low 0.889 | locus YOR070C, strain gyp1, active compounds read low 0.809 | locus YOR083W, strain WHI5, active compounds read low 0.875 | locus YOR106W, strain vam3, active compounds read low 0.801 | locus YOR136W, strain idh2, active compounds read low 0.891 | locus YOR144C, strain elg1, active compounds read low 0.855 | locus YOR184W, strain ser1, active compounds read low 0.487 | locus YOR231W, strain MKK1, active compounds read low 0.706 | locus YOR265W, strain rbl2, active compounds read low 0.918 | locus YOR290C, strain snf2, active compounds read low 0.84 | locus YPL051W, strain arl3, active compounds read low 0.831 | locus YPL240C, strain hsp82, active compounds read low 0.861 | locus YPL256C, strain CLN2, active compounds read low 0.747 | locus YPR119W, strain clb2, active compounds read low 0.915 | locus YPR163C, strain tif3, active compounds read low 0.665 | locus YPR167C, strain met16, active compounds read low 0.85 | strain wtn01, active compounds read low 0.765
